From PubChem BioAssay
Cruzain Triton: inhibitors of Trypanosoma cruzi cruzain with detergent; P25779; purified cruzain, Z-FR-AMC fluorescence, 0.01% Triton; Potency, µM, most hits filed as inhibitors; 200,000 compounds, 0.43% hits; AID 1478; note: nearly all actives have a fitted effect of over 40% in size
Target sequence (P25779 123-467 limits assumed): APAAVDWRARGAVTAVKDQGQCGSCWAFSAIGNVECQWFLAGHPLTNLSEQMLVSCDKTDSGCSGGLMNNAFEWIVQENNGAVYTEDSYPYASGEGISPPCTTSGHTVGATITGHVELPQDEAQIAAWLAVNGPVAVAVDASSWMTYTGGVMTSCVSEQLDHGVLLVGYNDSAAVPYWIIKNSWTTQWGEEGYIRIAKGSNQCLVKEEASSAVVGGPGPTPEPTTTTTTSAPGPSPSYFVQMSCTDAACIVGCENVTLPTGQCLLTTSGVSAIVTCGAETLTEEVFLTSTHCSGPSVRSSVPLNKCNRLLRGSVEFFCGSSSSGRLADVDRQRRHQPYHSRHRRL
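Compounds were screened in titration against cruzain (1.5 nM) with 0.01% Triton X-100 to counter colloidal aggregation. Activity was the AMC fluorescence increase over 60 s after adding 2 uM Z-FR-AMC at pH 5.5.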
Cruzain noTriton: blocks cruzain activity in detergent-free assay. P25779. purified cruzain, Z-FR-AMC fluorescence, no detergent. Potency, µM, most hits filed as inhibitors. 200,000 compounds, 2.3% hits. AID 1476; note: nearly all actives have a fitted effect of over 40% in size
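Purified cruzain at 1.5 nM, pre-incubated 15 min with compound at room temperature in 100 mM sodium acetate pH 5.5, 5 mM DTT, 0.00005% Triton X-100. Reaction started with 2 uM Z-FR-AMC; AMC fluorescence increase over 60 s gives rate.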
Large screens that a line does not name were inactive. A selection: hits, their analogues and other compounds. The true share with any hit is near 2.5%. Calls come from the whole dose curve; as a rule, active = well fitted curve in the direction sought with a large enough effect; inconclusive = small, poorly fitted or top-dose-only effect, or another doubt; inactive = no such curve, though single readings can be large; an effect the other way counts as inactive or inconclusive.

Cc1cc(NC(=O)CSc2nc3ccccc3s2)no1	Cruzain noTriton 31.6µM
N#CC(C#N)=CC1=C2OC(c3ccccc3)=CC(c3ccccc3)=C2CCC1	Cruzain noTriton 5µM
COc1ccc(NC(=O)CSc2nc3ccccc3n2CC(=O)N2CCCC(C)C2)cc1 (stereo not drawn)	none
Fc1ccc(C(NCCc2ccccc2)c2nnc(-c3ccccc3Cl)o2)cc1 (stereo not drawn)	none
COc1ccccc1/C=C/C=C1N=C(/C=C/c2ccc(Cl)cc2)OC/1=O	Cruzain noTriton 15.8µM
Cc1nnc(SCC(=O)N2CC(=O)Nc3ccccc32)n1C	none
COc1ccc(-c2cc(C)no2)cc1S(=O)(=O)N1CC(C)Oc2ccccc21 (stereo not drawn)	none
COc1ccc(C2=C(C)C(=O)N(Cc3ccc(C(=O)NCc4cccc(C)c4)cc3)S2(=O)=O)cc1	Cruzain noTriton 25µM
CCN(CC)CCNC(=O)CCn1c(=O)c2cccn2c2cccnc21	none
O=C(NC1CCCC1)C(c1ccsc1)N(CCc1ccccc1)C(=O)Cc1cccs1 (stereo not drawn)	Cruzain noTriton inconclusive
CC(=NCc1cccnc1)c1c(O)n(Cc2ccccc2)c(=O)[nH]c1=O	none
CC(=O)Oc1ccc2c(c1)CCC1C2CC[C@@]2(C)C1CC(OC(C)=O)C2OC(C)=O (stereo partly drawn)	none
CC(C)Cc1ccc(C(C)C(=O)OCC(=O)c2c[nH]c3ccccc23)cc1 (stereo not drawn)	none
Cc1[nH]c2ccccc2c1C(=O)CSc1ccccc1	none
c1csc(C2Nc3cccc4cccc(c34)N2)c1	Cruzain noTriton 7.94µM
COc1cccc(C(=O)NC2=NCCS2)c1	none
COc1ccc(OC)c(CCNC(=O)c2cc3cccc4c3n2CCS4)c1	none
O=C(CC1N=C2c3ccccc3N=C(SCC(=O)Nc3ccccc3F)N2C1=O)NCc1ccc2c(c1)OCO2 (stereo not drawn)	none
CCOC(=O)c1sc(NC(=O)COC(=O)CNC(=O)c2ccco2)c(C(=O)OCC)c1C	Cruzain noTriton inconclusive
CC1CCCCN1S(=O)(=O)c1ccc(C(=O)Nc2ccccc2-c2nc3ccccc3[nH]2)cc1 (stereo not drawn)	Cruzain noTriton inconclusive
CC1(C)CC(=O)c2cc(NC(=O)c3ccccc3)c(=O)oc2C1	none
CCc1ccccc1-n1c(C)nc2cc(C(=O)NCCc3ccc(Cl)cc3)ccc21	none
O=C(CCSc1ccccc1)Nc1nc2c(s1)COc1ccccc1-2	Cruzain noTriton 32µM
Cc1cc(/C=N/NC(N)=S)c(C)n1-c1ccc(Cl)cc1	Cruzain Triton 28µM, Cruzain noTriton inconclusive
Oc1ccc2ccccc2c1/C=N/Nc1ccccc1	none
N#C/C(=C\C1=C(N2CCOCC2)C(=C/c2cccc([N+](=O)[O-])c2)/CC1)C(=O)Nc1ccccc1F	Cruzain noTriton 12.6µM
COc1ccc(-c2nc3cnc(Oc4cccc(Cl)c4)nc3n(CCC#N)c2=O)cc1	none
O=C1CCCCC(=O)N(c2ccccc2)c2ccccc21	none
CCc1ccc(/C=C2/SC(=S)N(CC(=O)Nc3nc4ccccc4s3)C2=O)cc1	Cruzain noTriton 3.16µM
O=C(Nc1ccccc1)c1ccc(-c2ccc(Br)cc2)o1	none
Cc1cc(C(=O)CSc2nnc(-c3ccco3)o2)c(C)n1Cc1ccco1	none
Cn1c(CCNC(=O)c2ccccc2)nc2ccccc21	Cruzain Triton 11µM
Cc1ccccc1N(C)C(=O)c1noc2c1COc1ccccc1-2	none
COc1cc(OC)c(N(C)C(=O)Cn2ncc3c(=O)oc4ccccc4c32)cc1Cl	none
CCOc1ccccc1NC(=O)Cn1cnc2onc(-c3ccc(F)cc3)c2c1=O	none
C/C(=N\Nc1cccc2ccccc12)c1c(O)n(Cc2ccccc2)c(=O)[nH]c1=O	Cruzain noTriton 10µM
O=C(Nc1nc2ccccc2s1)c1ccc(Cl)s1	Cruzain noTriton inconclusive
Fc1ccccc1-n1[nH]nnc1=S	Cruzain Triton 20µM, Cruzain noTriton 13µM
Cc1oc(-c2ccc(C(=O)Nc3ccc(F)cc3)cc2)nc1COc1ccccc1	none
CCC(=O)N1c2ccccc2CC1C(=O)NCCc1ccc(OC)c(OC)c1 (stereo not drawn)	none
CCOC(=O)c1sc(NC(=O)COC(=O)CNC(=O)C2CCCCC2)c(C(=O)OCC)c1C	Cruzain Triton 2.24µM
CCOC(=O)c1cccc(NC(=O)c2ccc3c(Cl)c4c(nc3c2)CCC4)c1	none
CC1CCC(C(C)C)[C@H](OC(=O)c2ccccc2)C1 (stereo partly drawn)	none
Cc1ccsc1-c1nc(C(N)=O)c2[nH]c(=O)n(-c3ccc(Cl)cc3)c2n1	Cruzain noTriton 10µM
CCCCCn1c(=O)c2c(nc3n2CCN3c2ccc(Br)cc2)n(C)c1=O	none
Cc1ccc(-n2nnnc2SCc2nc3sc(C)c(C)c3c(=O)[nH]2)cc1	Cruzain noTriton inconclusive
COc1cc2oc(=O)cc(-c3ccc(-c4ccc(C#N)cc4)cc3)c2c(OC)c1OC	Cruzain noTriton 35.5µM
COc1ccc(NC(=O)CSc2ncc3c(n2)-c2ccccc2N(C)S3(=O)=O)cc1Cl	none
Cc1ccc(S(=O)(=O)c2c(Nc3ccccc3)sc(C(=O)c3ccc4c(c3)OCO4)c2N)cc1	Cruzain noTriton 7.9µM
CCOC(=O)c1c(N2C(=O)C3C4C=CC(O4)C3C2=O)sc2c1CCCC2 (stereo not drawn)	none
COc1ccc(-c2ccc(-c3cc(=O)oc4cc(C)cc(C)c34)cc2)cc1	Cruzain noTriton inconclusive
Nc1nnc(CC(=O)N/N=C/c2ccc(-c3ccccc3Cl)o2)s1	none
Cc1c(Cc2ccc3c(c2)OCO3)sc(NC(=O)c2ccc3ccccc3c2)c1C(N)=O	Cruzain noTriton 10µM
CCOc1ccccc1NC(=O)Nc1ccc(Cl)cc1	none
CSC(=[SH+])N=N/C(=C1/C=CC=CN1)c1ccccn1.[Cu][Br]	none
Cc1cc(C)nc(NC(=NCCc2c[nH]c3ccccc23)NC(=O)Nc2ccc(Cl)c(Cl)c2)n1	Cruzain noTriton 7.9µM
CC(C)CC(=O)Nc1cccc2c1C(=O)N(c1ccccc1)C2=O	none
CCOC(=O)C1CCCN(C(=O)c2ccc([N+](=O)[O-])c(C)c2)C1 (stereo not drawn)	none
CC(C)c1ccc(C2CC(=O)N3CN(C)CSC3=C2C#N)cc1 (stereo not drawn)	none
FC(F)Sc1ccc(NC(=S)NC2CCC(NC(=S)Nc3ccc(SC(F)F)cc3)CC2)cc1 (stereo not drawn)	Cruzain noTriton 15.8µM
COc1ccc(CNC(=O)Cn2nc(C)n3cccc3c2=O)cc1	Cruzain noTriton 25.1µM
Cc1ccc(CNC(=O)Cn2nc(C)n3cccc3c2=O)cc1	none
COc1ccc2cc(C(=O)N/N=C/c3sc4ccccc4c3O)ccc2c1	Cruzain Triton 28µM, Cruzain noTriton inconclusive
CC1(C)Cc2c(C#N)c(N3CCN(C(=O)c4ccco4)CC3)nc(Cc3ccccc3)c2CO1	none
CCOc1ccc2nc(N3C(=O)/C(=C/c4ccccc4)NC3=S)sc2c1	Cruzain noTriton 13µM
CN(C)c1ccc(C(=S)N2CCCCCC2)cc1	Cruzain Triton 14µM, Cruzain noTriton 6.3µM
COc1ccccc1N/C(=N/c1nc(C)cc(C)n1)NC(C)=O	none
